PubChem BioAssay (NCATS)
Inconclusive results are not listed. A number with no mark means an inactive call. The source made the active and inactive calls. The call rests on the fitted dose curve; in most records, active means well fitted curve in the direction sought with a large enough effect; inconclusive means small, poorly fitted or top-dose-only effect, or another doubt; inactive means no such curve, though single readings can be large; an effect the other way counts as inactive or inconclusive.

Key:
[1] = target: Cellular tumor antigen p53 (Homo sapiens) (UniProt P04637); assay: Primary qHTS for small molecule compounds that upregulate eGFP-tagged delta133p53alpha (in N-terminal) cells. (AID 2060322); conditions: NCI-H358 eGFP-delta133p53alpha fluorescence, 24 h; activation: stronger effect = higher value; further: nearly all actives have a fitted effect of over 75% in size;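 on activation: 0% = DMSO vehicle and 100% = reference activator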
In short: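 NCI-H358 cells pre-induced 24 h with 10 ng/ml doxycycline to express N-terminal eGFP-delta133p53alpha, then dosed 24 h at 37C without doxycycline; fixed, Hoechst-stained, GFP intensity by laser scanning cytometry, normalized to DMSO (0%) and 57.5 uM 5-azacytidine (100%).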

[2] = BET inhibitor-based combinations targeting novel dependencies in MECOM-rearranged (r) AML: SET-2 cell line (AID 2202231); conditions: SET-2 AML cells viability, CellTiter-Glo luminescence, 48 h; viability: stronger effect = lower value, concentration not given here; further: nearly all actives have a fitted effect of over 35% in size;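 on viability: plate controls were DMSO treated cells for no effect and wells without cells for full effect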
In short: (§1)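 A 48 hr incubation preceded viability reading by CellTiter-Glo, with 15 min room-temperature development. Dose series had 11 points; normalization used DMSO and empty wells; AUC was computed and mean-centered per line as Z-AUC.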

[3] = BET inhibitor-based combinations targeting novel dependencies in MECOM-rearranged (r) AML: OCI-AML3 cell line (AID 2202232); conditions: CellTiter-Glo luminescence, 48 h; Potency: OCI-AML3 viability; series mostly up to 46 µM; further: nearly all actives have a fitted effect of over 35% in size;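 on viability (% of control): plate controls were DMSO vehicle wells for no effect and wells without cells for full effect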
In short: as §1

[4] = BET inhibitor-based combinations targeting novel dependencies in MECOM-rearranged (r) AML: MV-4-11 cell line (AID 2202233); conditions: MV-4-11 AML viability, CellTiter-Glo luminescence, 48 h; series mostly up to 46 µM; further: nearly all actives have a fitted effect of over 45% in size;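 on viability, % of control: plate controls were DMSO for no effect and blank wells for full effect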
In short: (§2)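 Each compound is tested in an 11-point concentration series against 500 seeded cells/well for 48 hr. The luminescent viability signal is normalized to DMSO and blank wells, then reduced to AUC and a cell-line-centred Z-AUC.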

[5] = BET inhibitor-based combinations targeting novel dependencies in MECOM-rearranged (r) AML: HNT-34 cell line (AID 2202234); conditions: HNT-34 AML viability, CellTiter-Glo luminescence, 48 h; series mostly up to 46 µM; further: nearly all actives have a fitted effect of over 35% in size;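 on viability (% of control): plate controls were vehicle wells for no effect and cell-free wells for full effect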
In short: as §2

[6] = BET inhibitor-based combinations targeting novel dependencies in MECOM-rearranged (r) AML: UCSD-AML1 cell line (AID 2202235); conditions: UCSD-AML1 AML cells viability, CellTiter-Glo, 48 h; series mostly up to 46 µM; further: nearly all actives have a fitted effect of over 40% in size;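 on viability (% of control): plate controls were DMSO vehicle wells for no effect and blank wells for full effect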
In short: as §2

[7] = BET inhibitor-based combinations targeting novel dependencies in MECOM-rearranged (r) AML: AML-191 cell line (AID 2202236; further: nearly all actives have a fitted effect of over 35% in size;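 on viability (% of control): plate controls were vehicle wells for no effect and wells without cells for full effect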); conditions: AML-191 viability, CellTiter-Glo luminescence, 48 h; series mostly up to 46 µM
In short: as §1

[8] = BET inhibitor-based combinations targeting novel dependencies in MECOM-rearranged (r) AML: AML-194 cell line (AID 2202237; further: nearly all actives have a fitted effect of over 40% in size;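 on viability (% of control): plate controls were vehicle wells for no effect and wells without cells for full effect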); conditions: AML-194 (MECOM-r AML) viability, CellTiter-Glo, 48 h; series mostly up to 46 µM
In short: as §1
Potency means the concentration at half of the fitted maximal effect.

Sequence of Cellular tumor antigen p53 (Homo sapiens) (P04637 whole entry, looked up): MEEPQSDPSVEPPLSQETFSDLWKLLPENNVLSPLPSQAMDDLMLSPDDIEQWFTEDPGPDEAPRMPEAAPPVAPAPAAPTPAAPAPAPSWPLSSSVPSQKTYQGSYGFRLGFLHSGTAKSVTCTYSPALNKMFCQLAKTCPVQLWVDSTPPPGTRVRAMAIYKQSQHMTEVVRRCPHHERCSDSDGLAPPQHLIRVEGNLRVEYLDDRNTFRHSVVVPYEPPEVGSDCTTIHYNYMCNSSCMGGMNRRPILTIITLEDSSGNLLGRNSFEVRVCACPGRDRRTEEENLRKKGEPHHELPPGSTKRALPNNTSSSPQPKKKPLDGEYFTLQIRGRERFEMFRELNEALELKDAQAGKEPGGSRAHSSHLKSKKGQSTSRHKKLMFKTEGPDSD

Row | Structure (SMILES) | Potency [1] | Potency [2] | Potency [3] | Potency [4] | Potency [5] | Potency [6] | Potency [7] | Potency [8] | activation [1] [%] | viability [2] [%] | viability (% of control) [3] | viability, % of control [4] | viability (% of control) [5] | viability (% of control) [6] | viability (% of control) [7] | viability (% of control) [8]
1 | CC(C)[C@H](CO)Nc1nc(Nc2cccc(Cl)c2)c2ncn(C(C)C)c2n1 | 24.3 µM (active) | 16.6 µM (active) | 18.6 µM (active) | 3.72 µM (active) | 16.6 µM (active) | 26.3 µM (active) | 14.8 µM (active) | 16.6 µM (active) |  |  |  |  |  |  |  | 
2 | C=C(C)[C@@H]1CC[C@]2(C)CC[C@]3(C)[C@H](CC[C@@H]4[C@@]5(C)CC[C@H](O)C(C)(C)[C@H]5CC[C@]43C)[C@@H]12 |  |  | inactive | inactive | inactive | inactive | inactive | inactive | -1.45 | 117 |  |  |  |  |  | 
3 | O=C(O)c1cn(C2CC2)c2cc(N3CCNCC3)c(F)cc2c1=O |  |  |  |  |  |  |  |  | 6.67 | 109 | 109% [at 8.46 µM] | 112% [at 8.46 µM] | 97.3% [at 8.46 µM] | 101% [at 8.46 µM] | 102% [at 8.46 µM] | 113% [at 8.46 µM]
